{"source": "PubChem BioAssay AID588511", "about": "(Johns Hopkins Ion Channel Center, 2011)", "note": "Screen size: about 310,000 compounds; about 3,600 (1.2%) were called active.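 Rule for the calls: active = ratio plate-corrected score three or more library SD toward inhibition, starting fluorescence score within five deviations; inactive = the rest.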 Shown is part of a subset that was picked to be rich in actives."}
{"target": "Anoctamin-1 (Mus musculus) (UniProt Q8BHY3)", "sequence (Q8BHY3 whole entry, looked up)": "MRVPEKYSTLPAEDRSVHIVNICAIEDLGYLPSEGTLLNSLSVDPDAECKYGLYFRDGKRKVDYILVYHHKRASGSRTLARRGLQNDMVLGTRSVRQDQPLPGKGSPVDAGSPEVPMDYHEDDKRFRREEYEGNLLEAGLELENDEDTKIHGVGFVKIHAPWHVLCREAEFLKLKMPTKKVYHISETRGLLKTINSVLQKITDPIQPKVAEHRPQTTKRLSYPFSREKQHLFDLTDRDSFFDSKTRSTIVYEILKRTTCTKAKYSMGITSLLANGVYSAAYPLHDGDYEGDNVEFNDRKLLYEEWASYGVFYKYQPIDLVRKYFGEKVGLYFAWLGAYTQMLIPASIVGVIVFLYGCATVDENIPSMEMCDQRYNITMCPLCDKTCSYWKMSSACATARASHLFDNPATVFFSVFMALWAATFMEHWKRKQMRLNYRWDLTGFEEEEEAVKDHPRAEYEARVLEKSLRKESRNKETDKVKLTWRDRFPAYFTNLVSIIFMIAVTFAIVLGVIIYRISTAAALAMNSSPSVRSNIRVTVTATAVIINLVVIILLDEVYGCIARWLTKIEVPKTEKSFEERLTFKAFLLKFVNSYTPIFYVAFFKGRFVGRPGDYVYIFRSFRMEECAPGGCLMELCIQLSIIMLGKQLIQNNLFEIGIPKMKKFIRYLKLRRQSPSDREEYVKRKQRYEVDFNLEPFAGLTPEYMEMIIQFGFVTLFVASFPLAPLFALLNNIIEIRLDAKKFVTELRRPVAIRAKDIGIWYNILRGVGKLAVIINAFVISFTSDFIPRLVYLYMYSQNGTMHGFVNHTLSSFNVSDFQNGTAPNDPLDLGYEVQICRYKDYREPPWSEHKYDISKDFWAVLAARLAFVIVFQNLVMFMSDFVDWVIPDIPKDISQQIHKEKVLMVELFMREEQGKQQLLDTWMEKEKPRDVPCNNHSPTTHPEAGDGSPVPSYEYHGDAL", "assay": "blockers of mouse ANO1 Ca-activated Cl channel – cell-based, HTS, primary screen (AID 588511);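 for normalized B-score (activity score, 25-100; higher = stronger inhibition): score derived from kinetic fluorescence span divided by baseline fluorescence per well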", "details": "HEK293 TMEM16A/YFP iodide influx fluorescence, ionomycin; at 10 µM"}
{"smiles": "COCc1c(C(=O)N/N=C(\\C)c2ccncc2)nnn1-c1nonc1N", "normalized B-score (activity score, 25-100; higher = stronger inhibition)": "inactive"}
{"smiles": "Cc1ccc(C)c(OCCC(=O)OCC(=O)NC(=O)NCc2ccccc2)c1", "normalized B-score (activity score, 25-100; higher = stronger inhibition)": "inactive"}
{"smiles": "CC(C)CCNC(=O)CC1C(=O)N(Cc2ccccc2)C(C)c2nc3ccccc3n21", "note": "(stereo unspecified)", "normalized B-score (activity score, 25-100; higher = stronger inhibition)": "inactive"}
{"smiles": "CCOn1c(=O)c(=O)n(O)c2ccccc21", "normalized B-score (activity score, 25-100; higher = stronger inhibition)": "inactive"}
{"smiles": "O=C(Cc1ccc(Cl)c(Cl)c1)Nc1ccc(SC(F)F)cc1", "normalized B-score (activity score, 25-100; higher = stronger inhibition)": "inactive"}
{"smiles": "Fc1ccc2[nH]c3c(N4CCSCC4)ncnc3c2c1", "normalized B-score (activity score, 25-100; higher = stronger inhibition)": "100 (active)"}
{"smiles": "Cc1cccc(CSc2nc3c(c(=O)n2C)SCC3)c1", "normalized B-score (activity score, 25-100; higher = stronger inhibition)": "25 (active)"}
{"smiles": "O=[N+]([O-])c1cc(Cl)cc(/C=N/NC(=S)Nc2cc(S(=O)(=O)N3CCOCC3)ccc2Cl)c1O", "normalized B-score (activity score, 25-100; higher = stronger inhibition)": "100 (active)"}
{"smiles": "CCN(CC)S(=O)(=O)c1ccc(N(C)Cc2cccc(OC)c2OC)nc1", "normalized B-score (activity score, 25-100; higher = stronger inhibition)": "25 (active)"}
{"smiles": "COc1cccc(CNS(=O)(=O)c2ccc3c(c2)CC(C)N3C(C)=O)c1", "note": "(stereo unspecified)", "normalized B-score (activity score, 25-100; higher = stronger inhibition)": "inactive"}
{"smiles": "CCNC(=O)CSc1nc(-c2ccccc2)cs1", "normalized B-score (activity score, 25-100; higher = stronger inhibition)": "inactive"}
{"smiles": "COc1ccc(NC(=O)CN(C)CC(=O)Nc2cccc(C(F)(F)F)c2)cc1", "normalized B-score (activity score, 25-100; higher = stronger inhibition)": "inactive"}
{"smiles": "Cc1cccc(C)c1N1C(=O)CN(Cc2ccccc2)C1=S", "normalized B-score (activity score, 25-100; higher = stronger inhibition)": "inactive"}
{"smiles": "Cc1ccc(OCc2nc(C#N)c(N3CCCC3)o2)cc1", "normalized B-score (activity score, 25-100; higher = stronger inhibition)": "inactive"}
{"smiles": "O=c1ccc2cc(S(=O)(=O)NCCCc3ccccc3)ccc2[nH]1", "normalized B-score (activity score, 25-100; higher = stronger inhibition)": "inactive"}
{"smiles": "CCn1nccc1C(=O)Nc1ccc(S(=O)(=O)NC23CC4CC(CC(C4)C2)C3)cc1", "normalized B-score (activity score, 25-100; higher = stronger inhibition)": "25 (active)"}
{"smiles": "CC(=O)N(c1ccc2oc(=O)sc2c1)S(=O)(=O)c1ccc(C)cc1", "normalized B-score (activity score, 25-100; higher = stronger inhibition)": "inactive"}
{"smiles": "COc1ccccc1NC(=O)CCCc1c[nH]c2ccccc12", "normalized B-score (activity score, 25-100; higher = stronger inhibition)": "inactive"}
{"smiles": "O=C(Nc1nc2ccc([N+](=O)[O-])cc2s1)c1ccc(S(=O)(=O)N2CCCc3ccccc32)cc1", "normalized B-score (activity score, 25-100; higher = stronger inhibition)": "100 (active)"}
{"smiles": "CC(=O)Nc1ccc(NC(=O)[C@@H](NC(=O)c2cccc(C)c2)C(C)C)cc1", "normalized B-score (activity score, 25-100; higher = stronger inhibition)": "inactive"}
{"smiles": "CC1Cc2ccccc2N1S(=O)(=O)c1ccc(Cl)nc1", "note": "(stereo unspecified)", "normalized B-score (activity score, 25-100; higher = stronger inhibition)": "inactive"}
{"smiles": "COc1ccc(N(C)S(=O)(=O)c2ccc3c(c2)CC(C)N3C(=O)C2CC2)c(OC)c1", "note": "(stereo unspecified)", "normalized B-score (activity score, 25-100; higher = stronger inhibition)": "inactive"}
{"smiles": "S=C(NCCc1ccccc1)Nc1ccccc1", "normalized B-score (activity score, 25-100; higher = stronger inhibition)": "inactive"}
{"smiles": "CCOc1ccc(-c2noc(CCC(=O)NC3CCCC3)n2)cc1OC", "normalized B-score (activity score, 25-100; higher = stronger inhibition)": "inactive"}
{"smiles": "CCOC(=O)CSc1nccc(N(C)C)c1C#N", "normalized B-score (activity score, 25-100; higher = stronger inhibition)": "inactive"}
{"smiles": "CCOC(=O)N1CC=C2C(C#N)=C(N)C(C#N)(C#N)[C@H](c3cccs3)[C@H]2C1", "normalized B-score (activity score, 25-100; higher = stronger inhibition)": "25 (active)"}
{"smiles": "COc1ccc(NC(=S)NCc2cccs2)c(OC)c1", "normalized B-score (activity score, 25-100; higher = stronger inhibition)": "inactive"}
{"smiles": "COC(=O)c1ccc(CSc2ccccc2C)o1", "normalized B-score (activity score, 25-100; higher = stronger inhibition)": "inactive"}
{"smiles": "O=C1CC(c2ccccc2)=NN1c1ccc([N+](=O)[O-])cc1", "normalized B-score (activity score, 25-100; higher = stronger inhibition)": "100 (active)"}
{"smiles": "CCCCSc1nnc2c(n1)OC=Nc1ccccc1-2", "normalized B-score (activity score, 25-100; higher = stronger inhibition)": "inactive"}
{"smiles": "Cc1cc(C)c(NC(=O)CN2CCCCCC2)c(C)c1", "normalized B-score (activity score, 25-100; higher = stronger inhibition)": "inactive"}
{"smiles": "CCc1cc2c(NC3CCCC3)ncnc2s1", "normalized B-score (activity score, 25-100; higher = stronger inhibition)": "inactive"}
{"smiles": "O=C(CN1C(=O)/C(=C\\c2ccc(C(F)(F)F)cc2)Sc2ccccc21)NCc1ccco1", "normalized B-score (activity score, 25-100; higher = stronger inhibition)": "inactive"}
{"smiles": "COc1ccc(CCC(=O)c2ccc(OC)cc2)cc1", "normalized B-score (activity score, 25-100; higher = stronger inhibition)": "100 (active)"}
{"smiles": "CCN(CC)C(=O)CSC(Nc1cccc(F)c1)=C(C#N)C#N", "normalized B-score (activity score, 25-100; higher = stronger inhibition)": "inactive"}
{"smiles": "CCCCNC(=O)c1ccccc1NC(=O)c1ccccc1N(C)S(C)(=O)=O", "normalized B-score (activity score, 25-100; higher = stronger inhibition)": "inactive"}
{"smiles": "CC(=O)N/N=C(\\C)c1ccc(Br)cc1Br", "normalized B-score (activity score, 25-100; higher = stronger inhibition)": "inactive"}
{"smiles": "CCCCn1c(SCC(=O)N2CCC(C(=O)OCC)CC2)nc2cc(S(N)(=O)=O)ccc21", "normalized B-score (activity score, 25-100; higher = stronger inhibition)": "inactive"}
{"smiles": "O=C(CSc1nnc(-c2cccnc2)n1Cc1ccco1)c1ccc(Cl)c(Cl)c1", "normalized B-score (activity score, 25-100; higher = stronger inhibition)": "inactive"}
{"smiles": "CCOC(=O)N1CCN(C(=O)c2ccc3c(c2)N(Cc2ccc(C)cc2)CCS3)CC1", "normalized B-score (activity score, 25-100; higher = stronger inhibition)": "25 (active)"}
{"smiles": "Cc1ccc(S(=O)(=O)N2[C@@H](c3cccc(Cl)c3)C(C(=O)O)=CC[C@H]2c2ccc(Cl)c(Cl)c2)cc1", "normalized B-score (activity score, 25-100; higher = stronger inhibition)": "100 (active)"}
{"smiles": "COc1ccc(Cc2nnc(SCC(=O)c3cccc([N+](=O)[O-])c3)n2C)cc1", "normalized B-score (activity score, 25-100; higher = stronger inhibition)": "inactive"}
{"smiles": "Cc1cc(F)ccc1N1CCC(N2CCN(C)C(CCO)C2)CC1", "note": "(stereo unspecified)", "normalized B-score (activity score, 25-100; higher = stronger inhibition)": "inactive"}
{"smiles": "CCCCOc1ccc(-c2ncc(C(=O)OCC)c(N)n2)cc1", "normalized B-score (activity score, 25-100; higher = stronger inhibition)": "inactive"}
{"smiles": "COc1cccc(OC)c1C(=O)Nc1c(C(=O)N2CCN(c3ccccn3)CC2)oc2ccccc12", "normalized B-score (activity score, 25-100; higher = stronger inhibition)": "inactive"}
{"smiles": "O=C(NCCCN1CCCC1=O)C(=O)NCC1OCCN1S(=O)(=O)c1ccc(Br)cc1", "note": "(stereo unspecified)", "normalized B-score (activity score, 25-100; higher = stronger inhibition)": "inactive"}
{"smiles": "Fc1ccccc1COc1cccc2cccnc12", "normalized B-score (activity score, 25-100; higher = stronger inhibition)": "inactive"}
{"smiles": "Cc1nn(C)c(Oc2ccccc2)c1CCNS(=O)(=O)c1ccc(F)cc1", "normalized B-score (activity score, 25-100; higher = stronger inhibition)": "inactive"}
{"smiles": "CCCc1ccc(OCC(=O)NNC(=S)NC(=O)c2ccco2)cc1", "normalized B-score (activity score, 25-100; higher = stronger inhibition)": "inactive"}
{"smiles": "CS(=O)(=O)N(CC(=O)N1CCN(c2ccc(F)cc2)CC1)C1CCCCC1", "normalized B-score (activity score, 25-100; higher = stronger inhibition)": "inactive"}
{"smiles": "S=C(NCc1ccc(Cl)cc1)NC12CC3CC(CC(C3)C1)C2", "normalized B-score (activity score, 25-100; higher = stronger inhibition)": "100 (active)"}
{"smiles": "CN(C)/C=N/c1cc(=O)n(C)c(=O)n1CC1CC1", "normalized B-score (activity score, 25-100; higher = stronger inhibition)": "inactive"}
{"smiles": "CCCc1cc(-c2nc(-c3ccc(C)cc3)cs2)ccn1", "normalized B-score (activity score, 25-100; higher = stronger inhibition)": "inactive"}
{"smiles": "CCNC(=O)c1ccc(OCC(=O)Nc2ccc(F)cc2)c(OC)c1", "normalized B-score (activity score, 25-100; higher = stronger inhibition)": "inactive"}
{"smiles": "CC(=O)c1cc(CN2CCC(C(=O)Nc3cccc(-c4cscn4)c3)CC2)cs1", "normalized B-score (activity score, 25-100; higher = stronger inhibition)": "25 (active)"}
{"smiles": "COc1ccc(S(=O)(=O)N(CCCN2CCCC2=O)Cc2cc3c(C)ccc(C)c3[nH]c2=O)cc1", "normalized B-score (activity score, 25-100; higher = stronger inhibition)": "inactive"}
{"smiles": "Cc1ccc(-c2nnc(CN3CCN(C)CC3)o2)cc1", "normalized B-score (activity score, 25-100; higher = stronger inhibition)": "inactive"}
{"smiles": "O=C(Nc1nc(-c2ccc3c(c2)OCO3)cs1)c1ccncc1", "normalized B-score (activity score, 25-100; higher = stronger inhibition)": "100 (active)"}
{"smiles": "CSc1ncccc1C(=O)OCc1ccc(Br)cc1", "normalized B-score (activity score, 25-100; higher = stronger inhibition)": "inactive"}
{"smiles": "CCCc1cc(=O)[nH]c(SCC(=O)c2c(N)n(CC(C)C)c(=O)n(C)c2=O)n1", "normalized B-score (activity score, 25-100; higher = stronger inhibition)": "inactive"}
{"smiles": "CC12CCC(C(=O)N(c3cccc(Cl)c3)C1=O)C2(C)C", "note": "(stereo unspecified)", "normalized B-score (activity score, 25-100; higher = stronger inhibition)": "inactive"}
{"smiles": "Nc1ccc(C(=O)OCC(=O)NC2CCS(=O)(=O)C2)cc1[N+](=O)[O-]", "note": "(stereo unspecified)", "normalized B-score (activity score, 25-100; higher = stronger inhibition)": "inactive"}
{"smiles": "CCn1c(SCc2cccc(C(=O)O)c2)nnc1-c1ccc(Cl)cc1", "normalized B-score (activity score, 25-100; higher = stronger inhibition)": "inactive"}
{"smiles": "CCC(C)NCCOCCOc1ccc(Br)cc1C", "note": "(stereo unspecified)", "normalized B-score (activity score, 25-100; higher = stronger inhibition)": "inactive"}
{"smiles": "Fc1ccccc1CNC(=S)Nc1ccc(Cl)cc1", "normalized B-score (activity score, 25-100; higher = stronger inhibition)": "inactive"}
{"smiles": "CCOC(=O)C1=C(CN2CCCCCC2)NC(=O)NC1c1cccc([N+](=O)[O-])c1", "note": "(stereo unspecified)", "normalized B-score (activity score, 25-100; higher = stronger inhibition)": "inactive"}
{"smiles": "CC(C)c1ccc2c(c1)c(SC(C)(C)C)c(CC(C)(C)C(=O)O)n2Cc1ccc(Cl)cc1", "normalized B-score (activity score, 25-100; higher = stronger inhibition)": "100 (active)"}
{"smiles": "CCC(C)(C(=O)Nc1ccccc1C)N(C(=O)CNC(C)=O)c1ccc(C)cc1", "note": "(stereo unspecified)", "normalized B-score (activity score, 25-100; higher = stronger inhibition)": "inactive"}
{"smiles": "COc1ccc(S(=O)(=O)N2CCCCC2)cc1NC(=O)C1CC(=O)N(c2ccc3c(c2)OCCO3)C1", "note": "(stereo unspecified)", "normalized B-score (activity score, 25-100; higher = stronger inhibition)": "inactive"}
{"smiles": "COC(C[C@@H](O)C[C@@H](O)[C@H](C)OCc1ccccc1)OC", "normalized B-score (activity score, 25-100; higher = stronger inhibition)": "inactive"}
{"smiles": "Cc1cccc(N=C2SC(C)CN2C(=O)CN2C(=O)NC3(CCCC3)C2=O)c1", "note": "(stereo unspecified)", "normalized B-score (activity score, 25-100; higher = stronger inhibition)": "inactive"}
